Source: PubChem BioAssay (National Center for Advancing Translational Sciences (NCATS))
IL-1B inflam inh: inhibitors of inflammasome signaling (IL-1 beta secretion); THP-1 LPS/ATP IL-1B secretion, AlphaLISA, 16 h; hits give low values; activity change, % at 57.5 µM; actives 4.7% (n = 360,000); AID 743279; in the data active = activity change below about -50%; inconclusive = mostly about -30% to -49%
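Secreted IL-1B measured by AlphaLISA bead assay after 16 h compound exposure of THP-1 cells; compounds (final up to 57.5 uM) added 1 h before LPS (250 ng/mL) and ATP (1.25 mM) stimulation; lower signal means less secretion.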
TDP1 cell CPT: DT40-hTDP1 cell growth loss with CPT | AID 686979 | Potency, µM (highest dose often 46.2 µM), hits mostly inhibitors | chicken DT40 Tdp1-/-;hTDP1 cells + 20 nM CPT, ATP luminescence, 48 h | actives 12% (n = 420,000); note: nearly all actives have a fitted effect of over 55% in size
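Chicken DT40 Tdp1-/- cells stably complemented with human TDP1 were seeded at 400 cells/well in medium containing 20 nM camptothecin, exposed to pin-transferred compounds, and grown at 37 °C for at least 48 hr. Viability was read as ATP luminescence.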
DRD3 agonist: D3 dopamine receptor (human) agonism | D3R DiscoveRx beta-arrestin cells, luminescence, 90 min | AID 652048 | actives 0.58% (n = 410,000) | P35462 | max activation, %; in the data active = max activation above about 30%
Target sequence (P35462 whole entry, looked up): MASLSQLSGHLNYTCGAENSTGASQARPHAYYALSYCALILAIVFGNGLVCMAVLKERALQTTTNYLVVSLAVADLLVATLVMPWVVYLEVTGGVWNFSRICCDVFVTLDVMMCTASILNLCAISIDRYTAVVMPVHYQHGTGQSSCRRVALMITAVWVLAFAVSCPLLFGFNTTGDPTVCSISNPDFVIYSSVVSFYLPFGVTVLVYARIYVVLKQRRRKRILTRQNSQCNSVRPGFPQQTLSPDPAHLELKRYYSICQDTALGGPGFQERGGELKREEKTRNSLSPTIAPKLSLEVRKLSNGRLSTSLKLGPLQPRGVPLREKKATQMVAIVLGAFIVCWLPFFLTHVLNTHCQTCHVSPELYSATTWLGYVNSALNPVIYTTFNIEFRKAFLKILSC
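Agonist-mode cell screen: cells plated at 1500/well and incubated overnight at 37 °C, then exposed to library compounds for 90 min at 37 °C. Detection reagent was added for 30–60 min at room temperature, and luminescence was read.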
DRD3 antagonist: antagonists of human D3 dopamine receptor. D3R cells, DiscoveRx beta-arrestin luminescence, antagonist mode; hits give low values. P35462. max response, negative = inhibition, %. AID 652054. actives 2.5% (n = 360,000); in the data active = max response below about -50%; inconclusive = no clear call, values can overlap the other calls
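Cells plated overnight at 1500 cells/well, then exposed to library compounds with dopamine controls for 90 minutes at 37 degrees C. DiscoveRx reagent added for 30–60 minutes at room temperature; luminescence read, quantitative HTS format.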
ClpP mod: qHTS Assay for Activators of ClpP | ATP-dependent Clp protease proteolytic subunit (Bacillus subtilis (strain 168)), P80244 | actives 1.9% (n = 340,000) | Potency, µM (top dose mostly 57.5 µM) | AID 651965, 2013 | purified B. subtilis ClpP, FRET peptide cleavage, 20 min; active = well fitted falling curve with a large enough effect; inconclusive = small, poorly fitted or top-dose-only effect; inactive = no such curve, though single readings can be large or run the other way; note: the source files actives as falling curves though it sought activators and does not explain the sign; nearly all actives have a fitted effect of over 65% in size
Target sequence (P80244 whole entry, looked up): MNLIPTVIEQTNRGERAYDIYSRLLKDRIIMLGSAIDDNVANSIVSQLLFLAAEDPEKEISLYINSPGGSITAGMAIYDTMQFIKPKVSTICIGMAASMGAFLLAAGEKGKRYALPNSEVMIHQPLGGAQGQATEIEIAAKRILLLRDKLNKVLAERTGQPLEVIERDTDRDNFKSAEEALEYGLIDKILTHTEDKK
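Purified B. subtilis ClpP, 10 microg/mL final in Tris/HCl pH8 with KCl, BSA, glycerol and Tween-20, cleaved an Abz/nitrotyrosine-quenched decapeptide. Fluorescence (ex 320, em 430) was read at 0 and 20 min at room temperature. Delta was normalized to 5.8 microM ADEP and DMSO/no-enzyme controls.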
DT40 TDP1 no CPT: qHTS for Inhibitors of human tyrosyl-DNA phosphodiesterase 1 (TDP1): qHTS in cells in absence of CPT; DT40 Tdp1-/- hTDP1 cells, no CPT, ATP luminescence, 48 h; Potency, µM (doses to about 46.2 µM), hits mostly inhibitors; actives 15% (n = 420,000); AID 686978, 2013; note: nearly all actives have a fitted effect of over 55% in size
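Seeded 400 DT40-hTDP1 cells/well (vehicle DMSO, no 20 nM CPT); pinned compounds; ≥48 hr at 37 °C; CellTiter-Glo luminescence as viability measure.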
A number is an active result; n = inactive; u = inconclusive; x = not tested or not shown; ! = not confirmed by another sample. Shown are actives, neighbours in structure and some others; about 21% of the full set was active somewhere. Unless noted, calls come from the whole dose curve; as a rule, active = well fitted inhibition curve with a large enough effect; inconclusive = small, poorly fitted or top-dose-only effect; inactive = flat fitted curve, though single readings scatter.

SMILES	IL-1B inflam inh	TDP1 cell CPT	DRD3 agonist	DRD3 antagonist	ClpP mod	DT40 TDP1 no CPT
COc1ccc(NC(=S)NC(NC(=O)CF)C(Cl)(Cl)Cl)c([N+](=O)[O-])c1 (stereo unspecified)	n	n	n	n	u	n
Cn1c(=O)oc2cc(S(=O)(=O)N3CCc4ccccc43)ccc21	n	u	n	n	n	n
O=C(Nc1cccc(F)c1)N1CC2(CCN(C(=O)Oc3ccccc3)CC2)C1	x	n	x	x	x	u
CC(C)OC(=O)OCOP(=O)(CO[C@H](C)Cn1cnc2c(N)ncnc21)OCOC(=O)OC(C)C	x	8.4µM!	n	x	x	11µM!
Cc1ccc(C(O)P(=O)(OCCC(C)C)c2ccc(N(C)C)cc2)cc1 (stereo unspecified)	n	u	n	n	n	n
CC(C)COc1ccc(Cc2c(O)[nH]c(=S)[nH]c2=O)cc1	n	n	n	n	n	n
C=C1C/C(=C/C)C(=O)O[C@@H]2CCN3CC=C(COC(=O)[C@]1(C)O)[C@@H]23	x	n	x	x	x	n
Clc1cccc(SC2CCNCC2)n1	x	n	n	x	x	u
O=C(NN=Cc1ccc(N(CCCl)CCCl)cc1)c1cc(=O)[nH]c(=O)[nH]1	n	u	n	n	x	u
COc1ccc(N2C(=O)/C(=C/c3cccs3)C(=O)NC2=S)cc1	n	5.2µM	n	n	x	3.7µM
CCCc1nc2ccccc2c(=O)n1-c1cccc(OC)c1	n	18µM	n	n	n	u
O=c1c2ccccc2nc(CSc2ncnc3nc[nH]c23)n1-c1ccc(Cl)c(Cl)c1	n	7.1µM	n	n	n	10µM
COc1nc2ccccc2nc1N1CCN(C)CC1	n	n	n	-83.4	n	n
CC1=C(/C=C/c2ccccc2)CCN(C)C1	n	n	n	-63.5	n	n
Cc1ccc(-n2c(O)c(C=Nc3ccc(S(N)(=O)=O)cc3)c(=O)[nH]c2=O)cc1	n	n	n	n	x	n
C=C1C2CCC3[C@@](CC[C@@H]4C(C(=O)O)CC(OC5OC(CO)C(OS(=O)(=O)O)C(OS(=O)(=O)O)C5OC(=O)CC(C)C)C[C@]34C)(C2)C1O (stereo partly specified)	x	n	x	x	x	n
O=C(c1ccc(CS(=O)(=O)c2ccc(Br)cc2)o1)N1CCC2(CC1)OCCO2	n	n	n	n	n	n
COc1nc(NC2CCCCC2)nc(NC(C)(C)C)n1	u	u	n	n	n	11.6µM
O=C1NC(=O)C(Cc2ccccc2)(Cc2ccccc2)C(=O)N1Cc1ccccc1	-54	23µM	n	n	n	u
FC(F)(F)c1ccccc1CNCCc1c[nH]c2ccccc12	n	u	n	n	n	15µM
Cc1ccc(NC(=O)C2CCCN2S(=O)(=O)c2ccc3c(c2)CCCC(=O)N3)cc1Cl (stereo unspecified)	x	16.4µM	n	x	n	u
Cc1ccccc1-c1nc(CS(=O)CC(=O)N2CCC3(CC2)OCCO3)c(C)o1 (stereo unspecified)	n	n	n	n	n	n
CC(=O)NC1CCSC1=O (stereo unspecified)	x	n	n	x	x	n
CC[C@@]1(C(=O)OC)N[C@H](CN(C)C(=O)c2ccc(C(C)(C)C)cc2)[C@@H]2C(=O)N(Cc3ccccc3)C(=O)[C@@H]21	n	u	n	n	n	16µM
O=C1NC(=S)NC(=O)C1Cc1ccccc1	n	n	n	n	n	n
SMILES	IL-1B inflam inh	TDP1 cell CPT	DRD3 agonist	DRD3 antagonist	ClpP mod	DT40 TDP1 no CPT
Cc1ccc(C(=O)Nc2ccncc2)cc1S(=O)(=O)N1CCCCC1	n	23.1µM	n	n	n	18.4µM
CCCCC/C(=N/O)c1c(C)[nH]c2ccccc12	-62	n	n	n	x	u
COC(=O)C1=C(c2ccccc2OCc2ccccc2)C[C@@H]2CC[C@H]1N2C	n	u	n	n	n	23µM
CCc1ccc([C@H]2[C@@H]3C(=O)C[C@@H]4C(=O)N(Cc5ccccc5)C(=O)[C@@H]4[C@@H]3CN2S(=O)(=O)c2ccc(C)cc2)cc1	n	u	n	n	n	u
CC(C)C[C@H]1C(=O)N2CCCC2[C@]2(O)O[C@](NC(=O)[C@@H]3C=C4c5cccc6[nH]cc(c56)CC4N(C)C3)(C(C)C)C(=O)N12 (stereo partly specified)	n	u	n	u	n	16µM
CCC1([N+](=O)[O-])COP(=O)(NCc2cccnc2)OC1 (stereo unspecified)	n	n	n	n	n	n
CC(=NCCC1=CCCCC1)c1c(O)n(-c2ccccc2)c(=O)[nH]c1=O	u	n	n	n	x	u
CN1CCCN(C(=O)COc2ccc(F)cc2Cl)CC1	n	n	n	n	n	n
CC(C)COC(=O)n1c(=O)oc2cc(S(=O)(=O)N3CCCCC3)ccc21	n	u	n	n	n	u
COc1cc2c(c(OC)c1OC)-c1ccc(O)c(=O)cc1[C@@H](N)CC2	n	n	n	n	n	n
COc1ccc(OC)c(C[C@H](C)N)c1	x	n	n	x	x	n
O=C(NCC1=C(c2cccc3ccccc23)C[C@@H]2CC[C@H]1N2Cc1ccco1)c1ccncc1	n	23µM	n	n	n	26µM
O=C(NN=Cc1ccc(N(CCCl)CCCl)cc1Cl)c1cccnc1	n	u	n	n	n	23.1µM
c1cc2c(cc1NC1=NCCO1)CCCC2	n	18µM	n	n	n	u
Cn1c(=O)oc2cc(S(=O)(=O)N3CCC(C(=O)N4CC=C(c5ccccc5)CC4)CC3)ccc21	n	23µM	n	n	n	12µM
Cc1ccc(N/N=C/C=C/c2ccco2)cc1	u	n	n	n	12.6µM	u
O=C(NC(c1cccnc1)C(F)(F)F)c1cnn(-c2nccc(-c3cccs3)n2)c1C1CC1 (stereo unspecified)	x	u	x	x	x	21µM
O=S(=O)(c1ccc(F)cc1)N1CCCCC1c1cccnc1 (stereo unspecified)	u	u	n	n	n	n
CC(C)COP(=O)(OCC(C)C)C(O)c1cccnc1 (stereo unspecified)	n	n	n	n	n	n
N#Cc1ncc(N=Cc2ccc(N(CCCl)CCCl)cc2)s1	n	10µM	n	n	n	12µM
CCOP(=O)(OCC)c1ccc(O)cc1	n	n	n	n	n	n
